Experimental data reported in PubChem BioAssay (NCI).
Compounds without any hit were thinned out: in the full panel of roughly 79,000, 15% have a hit. A number with no mark means an inactive call. Active and inactive are the calls of the source. No stated cut-off is given here; in the data, active means growth inhibition above about 70%; inactive means the rest.

Key:
[1] = NCI Yeast Anticancer Drug Screen. Data for the wt1 strain (AID 149);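 further: 0% = growth of vehicle-treated wt1 cultures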; conditions: S. cerevisiae wt1 strain (SPY 50644) growth inhibition, hits give high values
Outline: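 Compounds are added to wt1 yeast cultures. Growth is then measured. Inhibition is expressed relative to vehicle-treated controls.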

[2] = NCI Yeast Anticancer Drug Screen. Data for the rad50EPP+ strain (AID 151);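 further: 0% = growth of vehicle-treated control cultures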; conditions: S. cerevisiae rad50 mutant strain, hits give high values
Outline: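 Growth inhibition read against vehicle controls in rad50EPP+ yeast, a strain altered in DNA damage repair, after compound exposure.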

[3] = NCI Yeast Anticancer Drug Screen. Data for the mgt1 strain (AID 153); conditions: S. cerevisiae mgt1 mutant growth inhibition, hits give high values
Outline: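 mgt1 yeast grown with test compound; read-out is growth inhibition versus vehicle-treated cultures.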

[4] = NCI Yeast Anticancer Drug Screen. Data for the rad50 strain (AID 155);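 further: 0% = growth of vehicle-only cultures of the same strain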; conditions: S. cerevisiae rad50 strain growth inhibition, hits give high values
Outline: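 Inhibition values express reduced yeast growth in compound-treated cultures relative to vehicle-treated controls.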

[5] = NCI Yeast Anticancer Drug Screen. Data for the mec2-1 strain (AID 157); conditions: S. cerevisiae mec2-1 strain, hits give high values
Outline: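 Yeast mec2-1 mutant treated with compound. Readout: growth inhibition vs vehicle controls.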

[6] = NCI Yeast Anticancer Drug Screen. Data for the rad14 strain (AID 159);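 further: 0% = growth of vehicle-treated control cultures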; conditions: S. cerevisiae rad14 strain growth inhibition, hits give high values
Outline: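 A mutant yeast strain defective in DNA damage repair is treated with compound; inhibition of its growth is scored against untreated, vehicle-exposed cultures.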

[7] = NCI Yeast Anticancer Drug Screen. Data for the sgs1 mgt1 strain (AID 161);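 further: 0% = growth of cultures given vehicle only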; conditions: S. cerevisiae sgs1 mgt1 strain, hits give high values
Outline: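 Inhibition of yeast growth, normalised to vehicle-treated controls, is reported for a strain bearing genetic alterations in DNA damage repair.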

[8] = NCI Yeast Anticancer Drug Screen. Data for the CLN2oe strain (AID 163);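 further: 0% = growth of vehicle-only control cultures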; conditions: S. cerevisiae CLN2oe strain, hits give high values
Outline: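 Read-out: yeast growth inhibition, expressed relative to vehicle-only controls. The strain bears an engineered cell-cycle alteration.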

[9] = NCI Yeast Anticancer Drug Screen. Data for the cln2 rad14 strain (AID 165);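 further: 0% = growth equal to vehicle treated cultures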; conditions: S. cerevisiae cln2 rad14 strain, hits give high values
Outline: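 cln2 rad14 yeast strain; compound exposure; growth inhibition read vs vehicle controls.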

[10] = NCI Yeast Anticancer Drug Screen. Data for the bub3 strain (AID 167); conditions: S. cerevisiae bub3 mutant strain, hits give high values
Outline: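 Steps: expose the mutant yeast strain to compound; grow alongside vehicle-treated cultures; measure growth; express inhibition against the vehicle cultures.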

[11] = NCI Yeast Anticancer Drug Screen. Data for the wt2 strain (AID 169);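 further: 0% = growth of vehicle-treated yeast cultures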; conditions: S. cerevisiae wt2 strain growth inhibition, hits give high values
Outline: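 Read-out: growth inhibition versus vehicle-treated control cultures after compound exposure of the yeast strain.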

[12] = NCI Yeast Anticancer Drug Screen. Data for the mlh1 strain (AID 171);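 further: 0% = growth of vehicle-treated control cultures of the same strain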; conditions: S. cerevisiae mlh1 strain growth inhibition, hits give high values
Outline: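 Read-out: growth inhibition versus vehicle controls. Strain: engineered yeast with a defined DNA repair or cell cycle defect, compound-treated.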

[13] = NCI Yeast Anticancer Drug Screen. Data for the sgs1 strain (AID 173);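 further: 0% = growth of vehicle-only control cultures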; conditions: S. cerevisiae sgs1 mutant, hits give high values
Outline: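 Read-out: yeast growth inhibition relative to vehicle controls, following compound exposure of a strain with a defined DNA repair/cell cycle alteration.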

[14] = NCI Yeast Anticancer Drug Screen. Data for the mlh1 rad18 strain (AID 175); conditions: S. cerevisiae mlh1 rad18 strain growth inhibition, hits give high values
Outline: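 Yeast w/ defined DNA-repair lesions; compound exposure; growth vs vehicle controls → % inhibition.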

[15] = NCI Yeast Anticancer Drug Screen. Data for the rad18 strain (AID 177); conditions: S. cerevisiae rad18 mutant growth inhibition, hits give high values
Outline: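 Readout: growth inhibition vs vehicle controls. Cells: genetically altered yeast strain, DNA repair defect.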

[16] = at 5.0 µM (retest, dose inferred, filed as 0.5)
[17] = at 50.0 µM (retest, dose inferred, filed as 5.0)

## [O-]c1c2cc(-[n+]3c(-c4ccccc4)cc(-c4ccccc4)cc3-c3ccccc3)cc1COCCOCCOCCOCCOC2
[1]; at 1.2 µM
  growth inhibition: 3%
[1]; at 3.7 µM
  growth inhibition: -6%
[1]; at 11.0 µM
  growth inhibition: -6%
[1]; at 33.0 µM
  growth inhibition: -7%
[1]; at 100.0 µM
  growth inhibition: 35%
[2]; at 1.2 µM
  growth inhibition: -1%
[2]; at 3.7 µM
  growth inhibition: 0%
[2]; at 11.0 µM
  growth inhibition: 5%
[2]; at 33.0 µM
  growth inhibition: 31%
[2]; at 100.0 µM
  growth inhibition: 66%
[3]; at 1.2 µM
  growth inhibition: -7%
[3]; at 3.7 µM
  growth inhibition: -2%
[3]; at 11.0 µM
  growth inhibition: -13%
[3]; at 33.0 µM
  growth inhibition: 10%
[3]; at 100.0 µM
  growth inhibition: 82% (active)
[4]; at 1.2 µM
  growth inhibition: 1%
[4]; at 3.7 µM
  growth inhibition: -2%
[4]; [16]
  growth inhibition: -5%
[4]; at 11.0 µM
  growth inhibition: 0%
[4]; at 33.0 µM
  growth inhibition: 17%
[4]; [17]
  growth inhibition: 35%
[4]; at 50.0 µM
  growth inhibition: 59.1%
[4]; at 100.0 µM
  growth inhibition: 80% (active)
[5]; at 1.2 µM
  growth inhibition: -5%
[5]; at 3.7 µM
  growth inhibition: -4%
[5]; [16]
  growth inhibition: -7%
[5]; at 11.0 µM
  growth inhibition: -2%
[5]; at 33.0 µM
  growth inhibition: 4%
[5]; [17]
  growth inhibition: 31%
[5]; at 50.0 µM
  growth inhibition: 33%
[5]; at 100.0 µM
  growth inhibition: 77% (active)
[6]; at 1.2 µM
  growth inhibition: 1%
[6]; at 3.7 µM
  growth inhibition: 1%
[6]; at 11.0 µM
  growth inhibition: 1%
[6]; at 33.0 µM
  growth inhibition: 9%
[6]; at 100.0 µM
  growth inhibition: 81% (active)
[7]; [16]
  growth inhibition: -11%
[7]; [17]
  growth inhibition: 20%
[7]; at 50.0 µM
  growth inhibition: 31.6%
[8]; at 1.2 µM
  growth inhibition: -6%
[8]; at 3.7 µM
  growth inhibition: 1%
[8]; at 11.0 µM
  growth inhibition: -3%
[8]; at 33.0 µM
  growth inhibition: -6%
[8]; at 100.0 µM
  growth inhibition: 77% (active)
[9]; [16]
  growth inhibition: -31%
[9]; [17]
  growth inhibition: 12%
[9]; at 50.0 µM
  growth inhibition: 17.1%
[10]; at 1.2 µM
  growth inhibition: -4%
[10]; at 3.7 µM
  growth inhibition: -6%
[10]; [16]
  growth inhibition: -19%
[10]; at 11.0 µM
  growth inhibition: -4%
[10]; at 33.0 µM
  growth inhibition: -8%
[10]; [17]
  growth inhibition: 10%
[10]; at 50.0 µM
  growth inhibition: 21.7%
[10]; at 100.0 µM
  growth inhibition: 30%
[11]; at 1.2 µM
  growth inhibition: -2%
[11]; at 3.7 µM
  growth inhibition: -3%
[11]; at 11.0 µM
  growth inhibition: -2%
[11]; at 33.0 µM
  growth inhibition: 18%
[11]; at 100.0 µM
  growth inhibition: 82% (active)
[12]; at 1.2 µM
  growth inhibition: -1%
[12]; at 3.7 µM
  growth inhibition: -1%
[12]; at 11.0 µM
  growth inhibition: -2%
[12]; at 33.0 µM
  growth inhibition: 12%
[12]; at 100.0 µM
  growth inhibition: 87% (active)
[13]; at 1.2 µM
  growth inhibition: -4%
[13]; at 3.7 µM
  growth inhibition: -2%
[13]; at 11.0 µM
  growth inhibition: -1%
[13]; at 33.0 µM
  growth inhibition: 18%
[13]; at 100.0 µM
  growth inhibition: 71% (active)
[14]; [16]
  growth inhibition: 0%
[14]; [17]
  growth inhibition: 70% (active)
[14]; at 50.0 µM
  growth inhibition: 72.2% (active)
[15]; at 1.2 µM
  growth inhibition: -1%
[15]; at 3.7 µM
  growth inhibition: -3%
[15]; at 11.0 µM
  growth inhibition: -3%
[15]; at 33.0 µM
  growth inhibition: 6%
[15]; at 100.0 µM
  growth inhibition: 74% (active)

## C=Cc1c(C)c(O)cc2c1-c1ccc(O)c(C)c1CC2
[1]; at 1.2 µM
  growth inhibition: -8%
[1]; at 3.7 µM
  growth inhibition: -4%
[1]; at 11.0 µM
  growth inhibition: -11%
[1]; at 33.0 µM
  growth inhibition: 98% (active)
[1]; at 100.0 µM
  growth inhibition: 98% (active)
[2]; at 1.2 µM
  growth inhibition: 1%
[2]; at 3.7 µM
  growth inhibition: 24%
[2]; at 11.0 µM
  growth inhibition: 16%
[2]; at 33.0 µM
  growth inhibition: 40%
[2]; at 100.0 µM
  growth inhibition: 98% (active)
[3]; at 1.2 µM
  growth inhibition: -18%
[3]; at 3.7 µM
  growth inhibition: -1%
[3]; at 11.0 µM
  growth inhibition: -3%
[3]; at 33.0 µM
  growth inhibition: 98% (active)
[3]; at 100.0 µM
  growth inhibition: 99% (active)
[4]; at 1.2 µM
  growth inhibition: -20%
[4]; at 3.7 µM
  growth inhibition: -3%
[4]; [16]
  growth inhibition: 46%
[4]; at 11.0 µM
  growth inhibition: 12%
[4]; at 33.0 µM
  growth inhibition: 97% (active)
[4]; [17]
  growth inhibition: 75% (active)
[4]; at 50.0 µM
  growth inhibition: -24.6%
[4]; at 100.0 µM
  growth inhibition: 99% (active)
[5]; at 1.2 µM
  growth inhibition: -19%
[5]; at 3.7 µM
  growth inhibition: -8%
[5]; [16]
  growth inhibition: 22%
[5]; at 11.0 µM
  growth inhibition: -7%
[5]; at 33.0 µM
  growth inhibition: 98% (active)
[5]; [17]
  growth inhibition: 97% (active)
[5]; at 50.0 µM
  growth inhibition: -52.2%
[5]; at 100.0 µM
  growth inhibition: 98% (active)
[6]; at 1.2 µM
  growth inhibition: -21%
[6]; at 3.7 µM
  growth inhibition: -21%
[6]; at 11.0 µM
  growth inhibition: -19%
[6]; at 33.0 µM
  growth inhibition: 97% (active)
[6]; at 100.0 µM
  growth inhibition: 98% (active)
[7]; [16]
  growth inhibition: 55%
[7]; [17]
  growth inhibition: 93% (active)
[7]; at 50.0 µM
  growth inhibition: -18.5%
[8]; at 1.2 µM
  growth inhibition: 10%
[8]; at 3.7 µM
  growth inhibition: 5%
[8]; at 11.0 µM
  growth inhibition: 26%
[8]; at 33.0 µM
  growth inhibition: 98% (active)
[8]; at 100.0 µM
  growth inhibition: 99% (active)
[9]; [16]
  growth inhibition: 12%
[9]; [17]
  growth inhibition: 59%
[9]; at 50.0 µM
  growth inhibition: 10.6%
[10]; at 1.2 µM
  growth inhibition: -9%
[10]; at 3.7 µM
  growth inhibition: -11%
[10]; [16]
  growth inhibition: 28%
[10]; at 11.0 µM
  growth inhibition: 5%
[10]; at 33.0 µM
  growth inhibition: 98% (active)
[10]; [17]
  growth inhibition: 97% (active)
[10]; at 50.0 µM
  growth inhibition: -43.2%
[10]; at 100.0 µM
  growth inhibition: 99% (active)
[11]; at 1.2 µM
  growth inhibition: -63%
[11]; at 3.7 µM
  growth inhibition: -43%
[11]; at 11.0 µM
  growth inhibition: 37%
[11]; at 33.0 µM
  growth inhibition: 46%
[11]; at 100.0 µM
  growth inhibition: 88% (active)
[12]; at 1.2 µM
  growth inhibition: 12%
[12]; at 3.7 µM
  growth inhibition: -8%
[12]; at 11.0 µM
  growth inhibition: 3%
[12]; at 33.0 µM
  growth inhibition: 98% (active)
[12]; at 100.0 µM
  growth inhibition: 99% (active)
[13]; at 1.2 µM
  growth inhibition: -7%
[13]; at 3.7 µM
  growth inhibition: 16%
[13]; at 11.0 µM
  growth inhibition: 36%
[13]; at 33.0 µM
  growth inhibition: 98% (active)
[13]; at 100.0 µM
  growth inhibition: 99% (active)
[14]; [16]
  growth inhibition: 69%
[14]; [17]
  growth inhibition: 87% (active)
[14]; at 50.0 µM
  growth inhibition: 89.3% (active)
[15]; at 1.2 µM
  growth inhibition: -25%
[15]; at 3.7 µM
  growth inhibition: -7%
[15]; at 11.0 µM
  growth inhibition: 4%
[15]; at 33.0 µM
  growth inhibition: 98% (active)
[15]; at 100.0 µM
  growth inhibition: 99% (active)
